A number with no mark means an inactive call.

Holding throughout (experiment): log2 ratio of Biotin-Ahx-Ub-VS probe labelling (fragment/DMSO); higher = less target engagement (more negative = stronger competition), active = hit call of the paper (q ≤ 0.05, log2 ratio ≤ -1)
Conditions in all cases: compound concentration: 200 uM; treatment time: 3 h

For one experiment, the target named is T1, USP42 (UniProt Q9H9J4).
T1 sequence (whole entry): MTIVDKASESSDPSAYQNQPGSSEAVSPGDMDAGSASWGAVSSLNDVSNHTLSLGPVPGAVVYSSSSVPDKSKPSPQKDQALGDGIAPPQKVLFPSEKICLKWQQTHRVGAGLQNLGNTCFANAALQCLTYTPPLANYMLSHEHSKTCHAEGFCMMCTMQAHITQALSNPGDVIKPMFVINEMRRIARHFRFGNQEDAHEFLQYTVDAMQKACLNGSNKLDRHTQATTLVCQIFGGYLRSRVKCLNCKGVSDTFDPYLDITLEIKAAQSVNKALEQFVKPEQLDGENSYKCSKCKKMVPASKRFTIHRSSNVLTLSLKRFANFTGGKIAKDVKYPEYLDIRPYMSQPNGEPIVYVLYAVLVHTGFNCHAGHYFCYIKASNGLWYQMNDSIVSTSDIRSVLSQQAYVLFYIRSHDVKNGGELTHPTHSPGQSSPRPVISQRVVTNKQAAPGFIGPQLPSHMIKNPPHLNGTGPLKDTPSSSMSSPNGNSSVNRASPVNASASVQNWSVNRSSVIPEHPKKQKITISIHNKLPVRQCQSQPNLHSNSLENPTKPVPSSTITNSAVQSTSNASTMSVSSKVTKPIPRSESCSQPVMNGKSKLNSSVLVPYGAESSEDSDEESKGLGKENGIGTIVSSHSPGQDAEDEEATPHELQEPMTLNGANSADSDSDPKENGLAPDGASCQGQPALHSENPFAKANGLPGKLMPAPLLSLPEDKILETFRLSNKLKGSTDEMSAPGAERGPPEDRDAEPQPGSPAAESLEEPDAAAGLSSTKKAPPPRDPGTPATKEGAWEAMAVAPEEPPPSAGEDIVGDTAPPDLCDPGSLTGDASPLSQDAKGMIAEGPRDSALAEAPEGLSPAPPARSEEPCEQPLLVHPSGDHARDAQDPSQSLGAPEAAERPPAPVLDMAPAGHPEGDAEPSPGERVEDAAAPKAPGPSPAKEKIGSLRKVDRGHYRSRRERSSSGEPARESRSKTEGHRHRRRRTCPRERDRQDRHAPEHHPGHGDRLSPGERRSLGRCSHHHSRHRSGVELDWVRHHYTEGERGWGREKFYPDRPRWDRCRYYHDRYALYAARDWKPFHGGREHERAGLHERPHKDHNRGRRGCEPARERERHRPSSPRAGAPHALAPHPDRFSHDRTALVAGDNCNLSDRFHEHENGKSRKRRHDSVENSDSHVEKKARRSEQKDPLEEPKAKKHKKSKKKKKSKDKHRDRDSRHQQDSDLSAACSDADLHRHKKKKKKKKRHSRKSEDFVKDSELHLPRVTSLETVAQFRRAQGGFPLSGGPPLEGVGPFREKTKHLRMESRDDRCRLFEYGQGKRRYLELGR
The method in brief:
(§1)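 Labelled DUBs were enriched with NeutrAvidin, digested with LysC and trypsin, and run by diaPASEF LC-MS/MS. The labelling used Biotin-Ahx-Ub-VS at 0.5 µM final for 1 h on HEK293T lysate (495 µg per sample) previously treated in triplicate with fragment at 200 µM or vehicle for 3 h. Values are average log2 fragment/vehicle ratios by unpaired t-test on global-median-normalised Spectronaut quantities of proteins with ≥2 unique peptides.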

The target of the next experiment is USP46 (UniProt P62068). The method in brief: as §1
USP46, sequence (P62068 whole entry): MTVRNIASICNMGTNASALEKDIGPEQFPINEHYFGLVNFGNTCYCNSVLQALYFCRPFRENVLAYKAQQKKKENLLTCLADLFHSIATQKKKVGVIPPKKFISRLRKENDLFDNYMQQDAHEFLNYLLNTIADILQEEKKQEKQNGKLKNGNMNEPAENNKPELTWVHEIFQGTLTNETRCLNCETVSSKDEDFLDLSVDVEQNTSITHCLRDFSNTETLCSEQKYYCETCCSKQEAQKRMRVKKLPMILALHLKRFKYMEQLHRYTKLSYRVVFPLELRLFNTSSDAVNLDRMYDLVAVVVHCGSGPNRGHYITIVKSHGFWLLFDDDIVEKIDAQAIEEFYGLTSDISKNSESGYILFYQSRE
For a further experiment, the target named is T2, USP47 (UniProt Q96K76).
T2 sequence (whole entry): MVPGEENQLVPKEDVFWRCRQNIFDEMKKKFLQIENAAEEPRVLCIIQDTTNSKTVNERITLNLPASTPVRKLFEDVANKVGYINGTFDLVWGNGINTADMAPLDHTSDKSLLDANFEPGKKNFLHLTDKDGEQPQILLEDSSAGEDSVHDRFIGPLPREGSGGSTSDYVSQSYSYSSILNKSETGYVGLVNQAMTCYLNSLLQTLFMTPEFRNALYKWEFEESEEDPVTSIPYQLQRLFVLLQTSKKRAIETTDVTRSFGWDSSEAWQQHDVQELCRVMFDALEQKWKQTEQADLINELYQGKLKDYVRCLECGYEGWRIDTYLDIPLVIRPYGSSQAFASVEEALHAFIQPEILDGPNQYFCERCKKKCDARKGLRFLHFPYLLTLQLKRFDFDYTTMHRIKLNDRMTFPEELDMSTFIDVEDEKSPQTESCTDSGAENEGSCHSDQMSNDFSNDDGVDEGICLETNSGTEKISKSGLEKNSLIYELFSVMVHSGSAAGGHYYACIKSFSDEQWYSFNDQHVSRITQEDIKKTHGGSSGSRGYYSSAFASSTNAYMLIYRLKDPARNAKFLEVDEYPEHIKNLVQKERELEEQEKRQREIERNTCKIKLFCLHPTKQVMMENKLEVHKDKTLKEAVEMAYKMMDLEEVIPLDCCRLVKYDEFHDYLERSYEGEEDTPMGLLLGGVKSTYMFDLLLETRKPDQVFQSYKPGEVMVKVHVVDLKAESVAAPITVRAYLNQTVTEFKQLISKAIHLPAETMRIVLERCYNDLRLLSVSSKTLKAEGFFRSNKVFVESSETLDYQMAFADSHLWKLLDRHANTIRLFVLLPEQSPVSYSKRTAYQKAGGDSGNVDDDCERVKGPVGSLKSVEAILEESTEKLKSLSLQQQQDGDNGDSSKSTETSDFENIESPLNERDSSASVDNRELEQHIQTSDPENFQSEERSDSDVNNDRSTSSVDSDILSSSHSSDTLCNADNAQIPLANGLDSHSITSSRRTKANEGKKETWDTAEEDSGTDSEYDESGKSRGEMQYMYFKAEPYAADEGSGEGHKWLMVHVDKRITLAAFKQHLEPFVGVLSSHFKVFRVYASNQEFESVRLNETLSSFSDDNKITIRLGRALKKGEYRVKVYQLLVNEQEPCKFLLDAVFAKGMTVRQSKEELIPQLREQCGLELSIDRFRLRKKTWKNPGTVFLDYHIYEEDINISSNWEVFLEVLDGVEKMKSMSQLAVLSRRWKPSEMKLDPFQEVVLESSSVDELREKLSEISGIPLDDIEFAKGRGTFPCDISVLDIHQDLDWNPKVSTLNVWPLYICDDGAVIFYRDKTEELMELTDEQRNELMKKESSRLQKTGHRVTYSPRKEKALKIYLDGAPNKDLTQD
The method in brief: as §1

The next experiment concerns the target T3, USP48 (UniProt Q86UV5).
T3 sequence (whole entry): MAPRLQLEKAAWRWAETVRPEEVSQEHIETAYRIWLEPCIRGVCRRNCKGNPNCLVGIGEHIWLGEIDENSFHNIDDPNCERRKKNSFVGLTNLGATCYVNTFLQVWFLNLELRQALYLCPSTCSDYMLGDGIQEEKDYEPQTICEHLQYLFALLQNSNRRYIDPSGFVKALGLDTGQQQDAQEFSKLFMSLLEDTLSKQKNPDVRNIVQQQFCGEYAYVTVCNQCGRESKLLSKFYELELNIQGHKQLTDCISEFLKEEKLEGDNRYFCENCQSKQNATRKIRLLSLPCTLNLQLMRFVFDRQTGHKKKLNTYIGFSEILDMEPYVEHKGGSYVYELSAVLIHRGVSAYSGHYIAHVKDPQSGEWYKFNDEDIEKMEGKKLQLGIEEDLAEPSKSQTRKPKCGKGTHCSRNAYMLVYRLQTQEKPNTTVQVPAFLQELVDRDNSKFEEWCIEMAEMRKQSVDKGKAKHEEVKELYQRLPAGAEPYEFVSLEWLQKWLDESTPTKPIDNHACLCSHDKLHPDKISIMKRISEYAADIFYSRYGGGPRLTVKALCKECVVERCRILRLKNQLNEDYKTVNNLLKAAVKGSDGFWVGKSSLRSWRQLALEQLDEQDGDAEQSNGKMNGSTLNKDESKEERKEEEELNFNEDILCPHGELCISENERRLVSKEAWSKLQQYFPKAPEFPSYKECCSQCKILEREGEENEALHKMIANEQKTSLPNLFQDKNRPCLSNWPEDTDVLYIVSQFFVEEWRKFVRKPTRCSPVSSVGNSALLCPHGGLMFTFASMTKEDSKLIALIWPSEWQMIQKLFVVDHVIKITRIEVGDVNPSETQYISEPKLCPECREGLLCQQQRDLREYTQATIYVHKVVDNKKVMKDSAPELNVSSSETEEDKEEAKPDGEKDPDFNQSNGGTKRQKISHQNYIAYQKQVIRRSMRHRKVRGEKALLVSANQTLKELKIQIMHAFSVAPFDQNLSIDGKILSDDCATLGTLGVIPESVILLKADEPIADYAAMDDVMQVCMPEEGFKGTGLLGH
The method in brief:
as §1

The target of the next experiment is T4, USP5 (UniProt P45974).
T4 sequence (whole entry): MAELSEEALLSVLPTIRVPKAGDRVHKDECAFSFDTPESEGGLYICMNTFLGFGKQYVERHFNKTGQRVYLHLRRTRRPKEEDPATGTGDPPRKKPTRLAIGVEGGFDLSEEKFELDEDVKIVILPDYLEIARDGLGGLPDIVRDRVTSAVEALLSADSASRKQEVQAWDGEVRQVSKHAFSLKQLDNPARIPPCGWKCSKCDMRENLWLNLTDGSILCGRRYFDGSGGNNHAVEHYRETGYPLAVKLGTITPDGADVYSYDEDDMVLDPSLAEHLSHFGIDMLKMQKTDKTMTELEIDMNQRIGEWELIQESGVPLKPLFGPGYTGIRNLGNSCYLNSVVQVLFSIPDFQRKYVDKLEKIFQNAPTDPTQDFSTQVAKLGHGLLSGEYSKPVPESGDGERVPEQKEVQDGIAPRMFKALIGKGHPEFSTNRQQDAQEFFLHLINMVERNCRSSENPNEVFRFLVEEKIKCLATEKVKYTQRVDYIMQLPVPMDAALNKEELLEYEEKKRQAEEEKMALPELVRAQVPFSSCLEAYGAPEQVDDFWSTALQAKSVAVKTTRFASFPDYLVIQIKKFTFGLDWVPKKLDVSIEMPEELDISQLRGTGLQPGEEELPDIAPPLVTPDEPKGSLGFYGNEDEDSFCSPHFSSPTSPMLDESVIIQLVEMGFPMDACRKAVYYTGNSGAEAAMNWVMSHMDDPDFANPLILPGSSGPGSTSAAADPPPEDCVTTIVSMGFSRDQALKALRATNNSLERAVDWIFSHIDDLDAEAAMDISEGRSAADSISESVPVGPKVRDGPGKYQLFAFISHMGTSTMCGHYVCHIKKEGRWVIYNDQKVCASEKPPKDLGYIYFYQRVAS
The method in brief: as §1

The target of the next experiment is USP54 (UniProt Q70EL1). The method in brief:
as §1

The target of a further experiment is USP7 (UniProt Q93009). The method in brief: as §1
The next experiment has as its target T5, USP8 (UniProt P40818).
T5 sequence (whole entry): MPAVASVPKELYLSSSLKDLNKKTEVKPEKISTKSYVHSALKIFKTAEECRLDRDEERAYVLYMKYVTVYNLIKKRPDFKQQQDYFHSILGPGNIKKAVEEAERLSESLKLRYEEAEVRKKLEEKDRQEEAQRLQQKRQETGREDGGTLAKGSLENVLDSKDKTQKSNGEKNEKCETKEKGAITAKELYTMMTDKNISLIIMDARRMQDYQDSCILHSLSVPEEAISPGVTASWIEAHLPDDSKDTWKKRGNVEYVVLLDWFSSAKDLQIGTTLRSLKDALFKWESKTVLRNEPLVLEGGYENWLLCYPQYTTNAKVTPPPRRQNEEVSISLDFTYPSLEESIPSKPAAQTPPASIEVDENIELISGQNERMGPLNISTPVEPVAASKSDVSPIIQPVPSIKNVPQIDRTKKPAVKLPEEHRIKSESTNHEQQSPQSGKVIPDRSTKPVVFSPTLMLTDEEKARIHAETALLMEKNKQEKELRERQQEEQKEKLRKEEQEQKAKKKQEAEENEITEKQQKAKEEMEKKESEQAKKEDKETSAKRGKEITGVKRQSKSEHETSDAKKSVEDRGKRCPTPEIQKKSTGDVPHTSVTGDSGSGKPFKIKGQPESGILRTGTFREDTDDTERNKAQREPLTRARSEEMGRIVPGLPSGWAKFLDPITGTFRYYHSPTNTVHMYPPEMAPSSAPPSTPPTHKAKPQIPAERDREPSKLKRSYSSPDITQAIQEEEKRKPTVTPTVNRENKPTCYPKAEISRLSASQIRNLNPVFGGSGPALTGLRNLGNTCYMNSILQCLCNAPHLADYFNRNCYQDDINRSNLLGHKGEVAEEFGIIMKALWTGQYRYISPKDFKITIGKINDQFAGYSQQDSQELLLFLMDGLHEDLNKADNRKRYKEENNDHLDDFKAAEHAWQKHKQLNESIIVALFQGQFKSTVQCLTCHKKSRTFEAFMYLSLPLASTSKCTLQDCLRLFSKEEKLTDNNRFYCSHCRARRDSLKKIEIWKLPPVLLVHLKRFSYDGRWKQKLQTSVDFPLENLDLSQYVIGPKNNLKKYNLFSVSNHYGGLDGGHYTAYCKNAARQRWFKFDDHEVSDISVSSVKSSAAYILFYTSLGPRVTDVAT
The method in brief:
as §1

Another experiment addresses USP9X (UniProt Q93008). The method in brief: as §1
The target in another experiment is UniProt O00487. The method in brief:
as §1

USP9X, sequence (Q93008 whole entry): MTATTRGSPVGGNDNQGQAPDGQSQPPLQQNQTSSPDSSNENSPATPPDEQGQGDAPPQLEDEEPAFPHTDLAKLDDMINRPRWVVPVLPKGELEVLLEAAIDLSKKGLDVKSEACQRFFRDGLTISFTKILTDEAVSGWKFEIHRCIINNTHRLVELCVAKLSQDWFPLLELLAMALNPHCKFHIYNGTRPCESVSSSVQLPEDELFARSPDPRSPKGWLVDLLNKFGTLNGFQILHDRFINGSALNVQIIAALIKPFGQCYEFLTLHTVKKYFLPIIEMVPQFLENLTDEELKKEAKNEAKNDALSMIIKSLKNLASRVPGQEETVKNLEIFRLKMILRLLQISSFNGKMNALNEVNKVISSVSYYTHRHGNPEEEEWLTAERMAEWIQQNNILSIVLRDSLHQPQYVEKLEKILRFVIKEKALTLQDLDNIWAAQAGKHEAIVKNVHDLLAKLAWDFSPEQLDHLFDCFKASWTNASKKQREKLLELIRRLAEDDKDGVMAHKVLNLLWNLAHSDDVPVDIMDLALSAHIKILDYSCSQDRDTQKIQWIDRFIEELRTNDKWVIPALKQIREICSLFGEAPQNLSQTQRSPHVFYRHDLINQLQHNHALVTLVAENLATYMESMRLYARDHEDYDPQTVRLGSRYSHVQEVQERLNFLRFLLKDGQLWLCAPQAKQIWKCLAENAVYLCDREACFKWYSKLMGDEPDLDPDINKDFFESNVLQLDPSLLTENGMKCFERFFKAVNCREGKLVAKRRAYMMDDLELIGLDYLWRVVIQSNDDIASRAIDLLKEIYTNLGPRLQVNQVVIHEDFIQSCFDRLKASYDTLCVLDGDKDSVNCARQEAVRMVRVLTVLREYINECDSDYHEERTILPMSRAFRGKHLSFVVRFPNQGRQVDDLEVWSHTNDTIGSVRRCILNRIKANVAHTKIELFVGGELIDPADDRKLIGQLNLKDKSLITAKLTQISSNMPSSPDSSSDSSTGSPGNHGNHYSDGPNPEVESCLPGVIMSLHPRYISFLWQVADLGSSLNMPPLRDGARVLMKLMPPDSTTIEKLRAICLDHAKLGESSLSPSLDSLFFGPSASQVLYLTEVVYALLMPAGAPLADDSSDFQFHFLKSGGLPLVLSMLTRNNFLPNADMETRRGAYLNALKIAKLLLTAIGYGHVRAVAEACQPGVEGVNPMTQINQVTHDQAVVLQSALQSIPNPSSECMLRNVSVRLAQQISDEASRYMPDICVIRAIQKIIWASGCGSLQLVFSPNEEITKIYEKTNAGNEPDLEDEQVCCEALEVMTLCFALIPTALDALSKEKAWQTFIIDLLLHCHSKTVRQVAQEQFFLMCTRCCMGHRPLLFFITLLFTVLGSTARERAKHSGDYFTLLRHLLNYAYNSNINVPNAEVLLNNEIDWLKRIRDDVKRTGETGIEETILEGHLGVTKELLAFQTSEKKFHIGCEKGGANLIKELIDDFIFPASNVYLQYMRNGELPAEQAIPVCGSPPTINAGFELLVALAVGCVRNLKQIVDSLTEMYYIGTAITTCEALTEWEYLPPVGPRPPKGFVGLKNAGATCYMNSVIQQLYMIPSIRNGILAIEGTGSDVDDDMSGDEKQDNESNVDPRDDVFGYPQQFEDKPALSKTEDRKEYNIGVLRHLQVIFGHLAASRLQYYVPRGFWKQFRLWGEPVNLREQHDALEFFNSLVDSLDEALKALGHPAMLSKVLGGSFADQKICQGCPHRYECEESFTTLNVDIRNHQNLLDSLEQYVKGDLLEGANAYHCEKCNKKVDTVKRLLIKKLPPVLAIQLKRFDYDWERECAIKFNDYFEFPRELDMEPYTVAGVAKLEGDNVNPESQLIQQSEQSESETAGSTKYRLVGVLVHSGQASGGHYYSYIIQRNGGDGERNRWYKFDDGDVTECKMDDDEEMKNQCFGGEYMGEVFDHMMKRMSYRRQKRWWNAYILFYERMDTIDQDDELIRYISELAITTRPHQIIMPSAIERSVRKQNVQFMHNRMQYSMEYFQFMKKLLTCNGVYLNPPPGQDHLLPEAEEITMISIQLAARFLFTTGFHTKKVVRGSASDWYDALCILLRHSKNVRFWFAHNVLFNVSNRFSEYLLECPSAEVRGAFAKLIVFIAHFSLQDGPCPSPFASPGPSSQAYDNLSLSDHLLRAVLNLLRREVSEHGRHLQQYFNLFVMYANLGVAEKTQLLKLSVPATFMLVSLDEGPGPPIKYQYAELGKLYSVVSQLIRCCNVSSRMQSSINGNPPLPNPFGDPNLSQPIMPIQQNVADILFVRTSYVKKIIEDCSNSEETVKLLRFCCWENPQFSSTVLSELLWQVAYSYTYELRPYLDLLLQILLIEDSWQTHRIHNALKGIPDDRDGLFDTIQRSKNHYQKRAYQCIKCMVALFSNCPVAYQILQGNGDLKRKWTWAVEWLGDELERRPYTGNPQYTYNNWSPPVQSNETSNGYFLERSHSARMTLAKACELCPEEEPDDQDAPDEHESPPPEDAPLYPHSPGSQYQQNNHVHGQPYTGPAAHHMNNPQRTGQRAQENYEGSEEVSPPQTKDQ
USP54, sequence (Q70EL1 whole entry): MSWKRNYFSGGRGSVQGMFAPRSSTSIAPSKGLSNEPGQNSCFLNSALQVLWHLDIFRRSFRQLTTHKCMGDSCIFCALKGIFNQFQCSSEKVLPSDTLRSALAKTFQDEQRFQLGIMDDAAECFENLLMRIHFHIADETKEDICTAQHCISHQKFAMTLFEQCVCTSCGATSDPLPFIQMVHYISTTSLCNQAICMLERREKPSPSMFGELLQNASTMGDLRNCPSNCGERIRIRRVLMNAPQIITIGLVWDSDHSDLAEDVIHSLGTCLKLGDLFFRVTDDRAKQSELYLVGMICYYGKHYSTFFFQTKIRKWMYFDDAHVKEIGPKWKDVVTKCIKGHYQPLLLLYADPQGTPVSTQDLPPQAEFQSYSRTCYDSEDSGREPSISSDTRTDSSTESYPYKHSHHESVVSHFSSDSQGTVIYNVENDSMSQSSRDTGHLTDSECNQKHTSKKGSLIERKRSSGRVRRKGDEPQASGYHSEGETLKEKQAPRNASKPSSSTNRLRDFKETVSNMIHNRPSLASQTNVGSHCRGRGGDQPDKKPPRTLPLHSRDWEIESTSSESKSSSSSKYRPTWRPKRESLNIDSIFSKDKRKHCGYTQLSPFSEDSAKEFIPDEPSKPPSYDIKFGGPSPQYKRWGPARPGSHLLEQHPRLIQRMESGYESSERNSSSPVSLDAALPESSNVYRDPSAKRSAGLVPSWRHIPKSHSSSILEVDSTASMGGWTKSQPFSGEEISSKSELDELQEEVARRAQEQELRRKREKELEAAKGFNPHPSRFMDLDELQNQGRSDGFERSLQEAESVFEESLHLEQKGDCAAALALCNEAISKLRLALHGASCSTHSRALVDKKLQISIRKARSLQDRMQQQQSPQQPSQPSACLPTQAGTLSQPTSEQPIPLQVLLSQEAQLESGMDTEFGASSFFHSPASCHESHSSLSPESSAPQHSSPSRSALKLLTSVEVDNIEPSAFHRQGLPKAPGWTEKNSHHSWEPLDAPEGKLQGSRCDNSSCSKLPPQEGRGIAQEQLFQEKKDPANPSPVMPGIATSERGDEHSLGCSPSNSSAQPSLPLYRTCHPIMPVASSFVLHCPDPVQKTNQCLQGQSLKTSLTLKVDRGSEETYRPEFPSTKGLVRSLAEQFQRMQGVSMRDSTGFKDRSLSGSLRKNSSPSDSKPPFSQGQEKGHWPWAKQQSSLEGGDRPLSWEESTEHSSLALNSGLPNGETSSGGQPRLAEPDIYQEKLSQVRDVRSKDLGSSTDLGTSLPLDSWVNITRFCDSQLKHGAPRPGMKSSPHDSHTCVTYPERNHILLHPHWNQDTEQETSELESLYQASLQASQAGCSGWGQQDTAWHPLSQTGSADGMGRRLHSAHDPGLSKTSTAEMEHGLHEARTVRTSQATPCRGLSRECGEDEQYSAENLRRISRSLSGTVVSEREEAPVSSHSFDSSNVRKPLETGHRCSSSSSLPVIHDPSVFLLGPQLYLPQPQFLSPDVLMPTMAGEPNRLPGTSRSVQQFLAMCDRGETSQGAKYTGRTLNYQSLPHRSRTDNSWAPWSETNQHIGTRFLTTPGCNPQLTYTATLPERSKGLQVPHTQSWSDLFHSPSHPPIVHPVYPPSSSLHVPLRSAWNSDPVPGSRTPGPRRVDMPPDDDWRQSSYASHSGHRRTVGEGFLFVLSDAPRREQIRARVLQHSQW
UniProt O00487, sequence (O00487 whole entry): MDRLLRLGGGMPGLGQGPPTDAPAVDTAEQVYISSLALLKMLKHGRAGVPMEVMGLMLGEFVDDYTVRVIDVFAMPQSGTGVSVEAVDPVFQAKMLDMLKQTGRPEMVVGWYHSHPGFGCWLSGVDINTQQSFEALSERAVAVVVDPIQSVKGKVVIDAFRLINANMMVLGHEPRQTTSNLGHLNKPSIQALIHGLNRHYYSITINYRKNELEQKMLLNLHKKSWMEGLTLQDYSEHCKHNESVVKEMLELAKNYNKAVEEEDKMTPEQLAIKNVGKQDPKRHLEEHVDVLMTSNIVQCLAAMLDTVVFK

Consider `O=C(CCl)N(C1CCCC1)C1CCS(=O)(=O)C1` (stereo not given), for which the “log2 ratio of Biotin-Ahx-Ub-VS probe labelling” value (“log2 ratio” below) in the experiment with USP42 is 0.228; in the experiment with USP46, -0.0761; in the experiment with USP47, -0.442; in the experiment with USP48, -1.18 (active); with USP5, 0.124; with USP54, -0.384. The “log2 ratio” value with USP7 is -0.798; with USP8, 0.0542; in the experiment with USP9X, -0.0338; in the experiment with UniProt O00487, -0.119.

Turning to `O=C(CCl)NC1CCS(=O)(=O)c2ccccc21` (stereo not given), the “log2 ratio” value is -0.57 with USP42; -0.0772 with USP46; -0.498 with USP47; -0.471 with USP48; -0.0632 with USP5; 0.689 with USP54. Moreover, the “log2 ratio” value in the experiment with USP7 was -0.288; with USP8, -0.538; in the experiment with USP9X, -0.445; with UniProt O00487, -0.242.

For the origin of these results see the supplement of paper PMC11732987, “Enantioselective OTUD7B fragment discovery through chemoproteomics screening and high-throughput optimisation” (Communications Chemistry, 2025).
